Test results: PubChem BioAssay AID2685 (National Center for Advancing Translational Sciences (NCATS), 2010)
Out of some 320,000 compounds screened, about 2,100 (0.66%) were called active. Roughly 53% stayed inconclusive and do not appear here. The call rests on the fitted dose curve; in most records, active means well fitted inhibition curve with a large enough effect in the signal ratio, with a control signal flat (not every such curve was filed as active); inconclusive means small, poorly fitted or top-dose-only effect, or effect the other way, or a change in a side signal; inactive means flat fitted curve, though single readings scatter; the % refers to the signal ratio. The sample as a whole holds a higher share of actives than the screen did.

Assay: qHTS Assay for Lipid Storage Modulators in Drosophila S3 Cells;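 on cell number change: cells counted by Cell Tracker Red CMTPX staining in the red channel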; on lipid storage change, negative = inhibition: on the % scale 0 is the no-effect control and ±100 the full control effect
Conditions: BODIPY lipid droplet fluorescence, 18-24 h, cells fed with added oleic acid; cell number change: measured here: cell count max response; series mostly up to 46.1 µM; lipid storage change, negative = inhibition: at the top concentration
Method in brief: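 Drosophila S3 cells got compounds at several concentrations plus oleic acid (400 uM solution). Laser-scanning cytometry with 488 nm excitation read lipid droplets at 500-530 nm and cells at 575-640 nm. Percent activity was relative to 20 uM Triacsin C.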
Potency means the concentration at half of the fitted maximal effect.

**Q.** For `COc1ccc2[nH]cc(CCNC(=O)Cc3ccc(F)cc3)c2c1`, which “lipid storage change, negative = inhibition” value is on record?
**A.** 20.2% (inactive)

**Q.** For `Nc1ncc(-c2ccc([N+](=O)[O-])cc2)cn1`, which “lipid storage change, negative = inhibition” value is on record?
**A.** 10.8% (inactive)

**Q.** What about the cell number change of the same molecule?
**A.** 12.5%

**Q.** For `CCn1c(SCC(=O)Nc2nccs2)nnc1-c1cc2cccc(OC)c2o1`, which Potency is on record?
**A.** 1.84 µM (active)

**Q.** What about the cell number change of the same molecule?
**A.** -5.05%

**Q.** With `CN(C)S(=O)(=O)c1ccc(NC(=O)C2CC(=O)N(Cc3ccccc3)C2)cc1` (stereo not drawn) as the molecule, how does the “lipid storage change, negative = inhibition” value read?
**A.** 0.189% (inactive)

**Q.** What about the cell number change of the same molecule?
**A.** -10.9%

**Q.** Which results are given for `COC(=O)[C@H](CCSC)NC(=O)NCc1ccccc1F`?
**A.** lipid storage change, negative = inhibition: -0.91% (inactive); cell number change: -14.5%

**Q.** Which results are given for `COC(=O)CCn1[nH]c(=O)c2ccccc2c1=O`?
**A.** outcome: inactive; cell number change: -3.6%

**Q.** Which “lipid storage change, negative = inhibition” value does the source give for `COCCCNC(=O)c1c(-c2ccccc2)noc1C` here?
**A.** 9.31% (inactive)

**Q.** And the cell number change?
**A.** 19.6%

**Q.** Which results are given for `CCOC(=O)c1cc(-c2ccc(OC)cc2)n(CCC(=O)NC2CCN(Cc3ccccc3)CC2)c1C`?
**A.** lipid storage change, negative = inhibition: 4.21% (inactive); cell number change: 11%

**Q.** For `Cc1cccc(C(=O)NCCC(=O)NCc2ccccc2F)c1`, which “lipid storage change, negative = inhibition” value is on record?
**A.** -21.2% (inactive)

**Q.** And the cell number change?
**A.** 10.5%

**Q.** What does the source list for `CCN1C(=O)[C@H]2[C@@H](c3ccc(-c4ccc(OC)cc4)c(OC)c3)N3CCCC[C@@]3(C(=O)OC)[C@H]2C1=O`?
**A.** Potency: 5.8 µM (active); cell number change: -0.765%

**Q.** For `Cc1cccc2sc(NC(=O)C3CSC4(C)CCC(=O)N34)nc12` (stereo not drawn), which “lipid storage change, negative = inhibition” value is on record?
**A.** -1.42% (inactive)

**Q.** And the cell number change?
**A.** 14.2%

**Q.** Which “outcome” value does the source give for `CCCCN(c1ccccc1)S(=O)(=O)c1cccc2cccnc12` here?
**A.** inactive

**Q.** Which results are given for `c1ccc(CNc2nc(NCc3ccccc3)c3ccccc3n2)cc1`?
**A.** Potency: 16.4 µM (active); cell number change: -9.51%

**Q.** What does the source list for `COc1ccc(-n2nnnc2SCC(=O)NNC(=O)c2ccc([N+](=O)[O-])cc2)cc1`?
**A.** lipid storage change, negative = inhibition: 14.8% (inactive); cell number change: 9.64%

**Q.** For `Cc1c(Br)cc(C(=O)O)c(C)c1C`, which Potency is on record?
**A.** 25.9 µM (active)

**Q.** And the cell number change?
**A.** -29.4%

**Q.** Which “outcome” value does the source give for `O=C(NCC(F)(F)F)Nc1nnc(C(F)(F)F)s1` here?
**A.** inactive

**Q.** What about the cell number change of the same molecule?
**A.** 0.475%

**Q.** Which “lipid storage change, negative = inhibition” value does the source give for `COc1ccc(CNC(=O)c2cccnc2Sc2ccc(C)c(C)c2)cc1` here?
**A.** 12.2% (inactive)

**Q.** And the cell number change?
**A.** -8.63%

**Q.** For `O=C(CSc1ncnc2c1nnn2Cc1ccc(F)cc1)NC1CCCCC1`, which Potency is on record?
**A.** 20.6 µM (active)

**Q.** What about the cell number change of the same molecule?
**A.** -16.3%

**Q.** For `COc1ccc2nc(SCc3ccccc3C)nc(C)c2c1`, which “lipid storage change, negative = inhibition” value is on record?
**A.** -4.04% (inactive)

**Q.** And the cell number change?
**A.** -12.5%

**Q.** Which results are given for `CC(=O)N1CCN(CCN=CC2=C(O)CC(c3cccs3)CC2=O)CC1` (stereo not drawn)?
**A.** Potency: 20.6 µM (active); cell number change: -26.6%

**Q.** With `CCOc1ccc(CCNC(=O)c2nnn(CC(=O)Nc3c(C)cc(C)cc3C)c2N)cc1OCC` as the molecule, how does the “outcome” value read?
**A.** inactive

**Q.** And the cell number change?
**A.** 23.4%

**Q.** Which “outcome” value does the source give for `CCc1ccc(-c2cc(C)no2)cc1S(=O)(=O)N1CCCN(Cc2ccc(F)cc2)C1` here?
**A.** inactive

**Q.** What about the cell number change of the same molecule?
**A.** 2.69%

**Q.** For `COc1ccc(OC)c(NC2c3ncccc3C(=O)N2Cc2ccco2)c1` (stereo not drawn), which “lipid storage change, negative = inhibition” value is on record?
**A.** 7.69% (inactive)

**Q.** What does the source list for `O=C(N/N=C/c1c[nH]c2ccccc12)c1ccn(Cc2ccc(Cl)cc2Cl)n1`?
**A.** lipid storage change, negative = inhibition: -4% (inactive); cell number change: -11.1%

**Q.** Which results are given for `Cc1ccccc1CSc1nnc(NC(=O)Cc2cccs2)s1`?
**A.** lipid storage change, negative = inhibition: 18.3% (inactive); cell number change: 0.934%

**Q.** Which results are given for `O=C(c1ccc2c(c1)OCO2)C1CCCN(Cc2cc(F)ccc2-n2cccn2)C1` (stereo not drawn)?
**A.** lipid storage change, negative = inhibition: 17% (inactive); cell number change: 10%

**Q.** What does the source list for `CCC(Sc1nnc(C)s1)C(=O)Nc1nccs1` (stereo not drawn)?
**A.** lipid storage change, negative = inhibition: 11.8% (inactive); cell number change: -15.3%

**Q.** For `Cc1cc(C)n(CCCN2C(=O)c3cccc4cccc(c34)C2=O)n1`, which “outcome” value is on record?
**A.** inactive

**Q.** Which results are given for `O=C(NCc1ccco1)C1CCCN1C(=O)Nc1cccc(Cl)c1` (stereo not drawn)?
**A.** lipid storage change, negative = inhibition: 10.9% (inactive); cell number change: 3.19%

**Q.** What does the source list for `COc1cccc(CC(NC(C)=O)C(=O)NC2CCN(C(=O)c3ccc(Cl)cc3)CC2)c1` (stereo not drawn)?
**A.** Potency: 3.26 µM (active); cell number change: -13.3%

**Q.** With `O=C(CNC(=O)c1cccs1)NCC(=O)OCc1ccc(F)cc1` as the molecule, how does the “outcome” value read?
**A.** inactive

**Q.** And the cell number change?
**A.** -6.51%
